# Measured values from ChEMBL document CHEMBL4513216, “Probing the Open Global Health Chemical Diversity Library for Multistage-Active Starting Points for Next-Generation Antimalarials” (ACS Infect Dis, 2020).
# The whole screen tested about 65,000 compounds, of which about 2,100 (3.2%) showed an effect of 50% or more. The median lay at about -52%. The list comes from a sample in which strong results are over-represented; it also holds similar structures and randomly drawn compounds.
# Tested on: Plasmodium falciparum
# Assay: Screen against P. falciparum Asexual Blood Stage (ABS), at 5uM
# Type: functional, Dd2
# Details: tested at 5 uM
row,SMILES,INHIBITION [%]
1,Cc1ccc(CN2CCC3(CCC3NC(=O)c3ccn(C)c3)CC2)s1 (configuration not stated),55.9
2,N[C@H]1CN(Cc2cnc(N3CCCC3)nc2)C[C@@H]1C1CC1,-9
3,COc1ccc2[nH]nc(CN3CCC(C(C)N4CCCC4)CC3)c2c1 (configuration not stated),38.8
4,Cc1nc(C2CCCNC2)cc(N(C)CCc2ccccc2)n1 (configuration not stated),53.5
5,CCCN(CCOC)C(=O)c1cc(Cn2c(C)nc3ccccc32)[nH]n1,-11.8
6,Cn1nccc1CCNC(=O)[C@H]1CNC[C@H](C(=O)N2CCCC2)C1,-22.7
7,Cc1nc(COc2ccc(CNCCn3cccn3)cc2)cs1,-107
8,Cc1nc(C)c(CNC(=O)N2CCN(c3ccc(Cl)cn3)CC2)s1,-49.6
9,COCCOCC(=O)Nc1ccc(F)cc1C,-33.5
10,c1ccc(Cc2noc(CN3CCc4cncnc4C3)n2)cc1,-48.8
11,CN(C)C(=O)CCNC(=O)Nc1sc2ccccc2c1Cl,-22.3
12,Cc1nc(NC2CCCCC2)cc(C2CCCNC2)n1 (configuration not stated),-0.566
13,COC1CCN(c2ccc(NC(=O)C3CC3)cc2C(F)(F)F)CC1,7.84
14,COc1cccc(CN2CCCCCC2c2cccs2)c1O (configuration not stated),3.59
15,COc1ccc(C)cc1CN(Cc1nc(C)c(C)o1)C1CCN(C)C1 (configuration not stated),56.2
16,CS(=O)(=O)N1CC(c2nc(N)ncc2-c2ccc(F)cc2)C1,-47.4

row,SMILES,INHIBITION [%]
1,CC(C)CCN1C2(CCN(Cc3nccs3)C2)c2ccccc2S1(=O)=O (configuration not stated),-17.8
2,Cc1noc(C2CCCN2C(=O)C2CCC2)n1 (configuration not stated),-24
3,CN(Cc1ccncn1)C(=O)C1(Oc2ccc(Cl)cc2)CCNCC1,-74.1
4,CCN1C(=O)CCCC12CCCN(C(=O)c1ccncc1F)C2 (configuration not stated),-46.7
5,CSc1ccc(CN2C[C@@H]3CC[C@@](O)(c4ccc(C)cn4)[C@@H]3C2)cc1,57.5
6,COC1CCN(CCNC(=O)NC(C)c2ccc(F)c(F)c2)CC1 (configuration not stated),45.9
7,Cc1cccc(OCc2nnc(SCC3CCCN(C)C3)o2)c1 (configuration not stated),28.5
8,CCCn1ncc(CN2C[C@@H]3CCCN3C[C@H]2CCSC)c1C,-62.1
9,COCCN1CCN(Cc2cnc(C(C)C)nc2)CC1,-72.3
10,CCOCCN1CCN(Cc2nc(CC(C)C)no2)CC1,18.6
11,Cc1cc(CN2CCC(CNS(=O)(=O)c3ccccc3Cl)CC2)c(C)o1,53.6
12,O=C(OCC1CCN(c2ccccc2)C1)c1cscn1 (configuration not stated),0.13
13,CC1(c2ccccc2)CCCN(Cc2cncn2C2CC2)C1 (configuration not stated),67.2
14,CN(C)C(=O)CN1CCC(c2cncc(-c3cccc(Cl)c3)n2)CC1,-53.1
15,COc1cccc(-c2n[nH]cc2CNCC2CCS(=O)(=O)C2)c1 (configuration not stated),-48.5
16,CCc1c(C)sc2ncnc(N3CCN(C4CCOCC4)CC3)c12,33.7
